Measurements reported in PubChem BioAssay (NCATS).
Results filed as inconclusive are left out. Where a call stands in place of a potency, no number is given. The source made the active and inactive calls. Unless noted, calls come from the whole dose curve; as a rule, active = well fitted curve in the direction sought with a large enough effect; inconclusive = small, poorly fitted or top-dose-only effect, or another doubt; inactive = no such curve, though single readings can be large; an effect the other way counts as inactive or inconclusive. Where a SMILES comes first, the peptide text is derived from it. [ ]: non-standard residue; d: D form. pGlu = O=C1CC[C@@H](C(=O)O)N1; Thz = O=C(O)[C@@H]1CSCN1

Tests used:
[1] = biological target: Thyroid hormone receptor beta (Homo sapiens) (UniProt P10828); test: qHTS assay for small molecule agonists of thyroid hormone receptor beta signaling (AID 588545; calls by dose curve)
Chain of Thyroid hormone receptor beta (Homo sapiens) (P10828 whole entry, looked up): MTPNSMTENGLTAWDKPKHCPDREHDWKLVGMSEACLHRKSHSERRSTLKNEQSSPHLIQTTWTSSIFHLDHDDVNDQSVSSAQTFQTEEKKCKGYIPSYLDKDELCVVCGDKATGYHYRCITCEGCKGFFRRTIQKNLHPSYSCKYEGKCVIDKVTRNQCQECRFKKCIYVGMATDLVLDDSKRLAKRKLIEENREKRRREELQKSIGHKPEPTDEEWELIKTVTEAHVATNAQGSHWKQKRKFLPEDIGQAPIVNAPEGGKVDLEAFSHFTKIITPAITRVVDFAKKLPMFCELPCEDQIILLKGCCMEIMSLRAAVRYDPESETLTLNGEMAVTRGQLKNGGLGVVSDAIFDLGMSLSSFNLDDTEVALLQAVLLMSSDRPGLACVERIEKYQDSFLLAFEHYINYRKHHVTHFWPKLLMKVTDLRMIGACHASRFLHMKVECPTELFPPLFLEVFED
How it was run: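 TR-UAS-bla GripTite HEK 293 cells (2500/well, medium with 2% charcoal/dextran FBS) were treated in agonist mode for 18 h at 37 C, titrated. Beta-lactamase was read by CCF4 ratio after 2 h; normalized to 10 nM T3 (100%) and DMSO, Hill-fitted for EC50 and efficacy.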

[2] = qHTS assay for small molecule antagonists of retinoid X receptor alpha signaling (AID 588546; active = well fitted inhibition curve with a large enough effect in the signal ratio, with a control signal flat, not every such curve was filed as active; the % refers to the signal ratio;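 note: cells stimulated with 9-cis-retinoic acid as agonist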); details: HEK293T RXRa-UAS-bla, beta-lactamase ratio, antagonist mode; measured here: W530 green channel, cytotoxicity proxy
How it was run: (§1)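 Beta-lactamase reporter inhibition, read as CCF4 fluorescence ratio (ex 405, em 460/530 nm) after 2 h at RT. HEK293T UAS-bla cells, 2500/well, were stimulated with 9-cis-RA at 500 or 100 nM final alongside test compound for 18 h at 37 C.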

[3] = biological target: Retinoic acid receptor RXR-alpha (Homo sapiens) (UniProt P19793); test: as above; details: HEK293T RXRa-UAS-bla, beta-lactamase ratio, antagonist mode
Chain of Retinoic acid receptor RXR-alpha (Homo sapiens) (P19793 whole entry, looked up): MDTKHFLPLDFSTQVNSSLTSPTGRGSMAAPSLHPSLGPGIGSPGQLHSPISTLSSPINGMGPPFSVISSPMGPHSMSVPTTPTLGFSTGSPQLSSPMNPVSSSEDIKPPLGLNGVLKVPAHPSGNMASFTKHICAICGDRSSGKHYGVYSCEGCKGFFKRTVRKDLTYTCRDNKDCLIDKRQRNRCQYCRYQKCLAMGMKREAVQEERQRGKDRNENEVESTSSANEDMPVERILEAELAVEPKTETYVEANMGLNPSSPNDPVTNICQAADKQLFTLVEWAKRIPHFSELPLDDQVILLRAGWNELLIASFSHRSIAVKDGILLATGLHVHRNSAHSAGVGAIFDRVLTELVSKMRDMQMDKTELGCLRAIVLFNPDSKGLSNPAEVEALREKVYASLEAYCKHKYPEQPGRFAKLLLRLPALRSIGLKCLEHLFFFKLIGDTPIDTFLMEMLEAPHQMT
How it was run: as §1

[4] = biological target: Voltage-gated inwardly rectifying potassium channel KCNH2 (Homo sapiens) (UniProt Q12809); test: qHTS Assay for Small Molecule Inhibitors of the Human hERG Channel Activity (AID 588834);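 note: lower thallium flux fluorescence means stronger hERG block; nearly all actives have a fitted effect of over 50% in size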; note: potency is the fitted concentration of half-maximal effect
Chain of Voltage-gated inwardly rectifying potassium channel KCNH2 (Homo sapiens) (Q12809 whole entry, looked up): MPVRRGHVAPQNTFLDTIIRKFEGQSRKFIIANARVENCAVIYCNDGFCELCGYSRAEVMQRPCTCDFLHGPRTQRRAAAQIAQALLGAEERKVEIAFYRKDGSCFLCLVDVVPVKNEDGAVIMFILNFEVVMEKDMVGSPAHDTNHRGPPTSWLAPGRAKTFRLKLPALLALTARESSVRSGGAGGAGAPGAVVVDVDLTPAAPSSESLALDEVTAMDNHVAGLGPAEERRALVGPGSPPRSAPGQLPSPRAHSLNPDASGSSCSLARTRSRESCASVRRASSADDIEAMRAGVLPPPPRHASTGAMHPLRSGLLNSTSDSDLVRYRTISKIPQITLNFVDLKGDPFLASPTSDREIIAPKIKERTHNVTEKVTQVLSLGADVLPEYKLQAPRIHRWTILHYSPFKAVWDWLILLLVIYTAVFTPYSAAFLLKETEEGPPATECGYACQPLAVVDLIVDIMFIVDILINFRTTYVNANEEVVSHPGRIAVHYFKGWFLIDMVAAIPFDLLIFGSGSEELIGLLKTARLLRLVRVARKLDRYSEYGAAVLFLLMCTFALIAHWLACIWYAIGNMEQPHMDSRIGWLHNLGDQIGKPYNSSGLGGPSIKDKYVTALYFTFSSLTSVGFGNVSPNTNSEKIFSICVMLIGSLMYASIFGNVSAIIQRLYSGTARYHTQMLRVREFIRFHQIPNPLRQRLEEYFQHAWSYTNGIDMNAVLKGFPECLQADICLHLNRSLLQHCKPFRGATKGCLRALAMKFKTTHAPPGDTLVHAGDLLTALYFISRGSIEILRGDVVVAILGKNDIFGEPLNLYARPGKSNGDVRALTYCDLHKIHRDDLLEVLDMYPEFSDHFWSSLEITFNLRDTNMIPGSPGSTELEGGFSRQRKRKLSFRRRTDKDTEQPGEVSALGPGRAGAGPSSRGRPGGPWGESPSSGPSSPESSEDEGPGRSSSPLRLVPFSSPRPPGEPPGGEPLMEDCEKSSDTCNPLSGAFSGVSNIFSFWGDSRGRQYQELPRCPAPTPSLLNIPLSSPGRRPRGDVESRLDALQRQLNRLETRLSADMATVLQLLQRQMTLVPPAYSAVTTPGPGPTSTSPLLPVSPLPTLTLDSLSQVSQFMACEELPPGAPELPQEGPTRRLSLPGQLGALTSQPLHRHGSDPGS
How it was run: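 Step 1: BacMam hERG transduction of U2OS, 4 hrs RT. Step 2: overnight 37 °C, plate 2000 cells/well, 4 hr. Step 3: FluxOR load, compound 10 min, stimulate, read fluorescence.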

[5] = biological target: Luciferin 4-monooxygenase (Photinus pyralis) (UniProt P08659); test: Biochemical firefly luciferase enzyme assay for NPC (AID 624030); note: nearly all actives have a fitted effect of over 70% in size; note: potency is the fitted concentration of half-maximal effect
Chain of Luciferin 4-monooxygenase (Photinus pyralis) (P08659 whole entry, looked up): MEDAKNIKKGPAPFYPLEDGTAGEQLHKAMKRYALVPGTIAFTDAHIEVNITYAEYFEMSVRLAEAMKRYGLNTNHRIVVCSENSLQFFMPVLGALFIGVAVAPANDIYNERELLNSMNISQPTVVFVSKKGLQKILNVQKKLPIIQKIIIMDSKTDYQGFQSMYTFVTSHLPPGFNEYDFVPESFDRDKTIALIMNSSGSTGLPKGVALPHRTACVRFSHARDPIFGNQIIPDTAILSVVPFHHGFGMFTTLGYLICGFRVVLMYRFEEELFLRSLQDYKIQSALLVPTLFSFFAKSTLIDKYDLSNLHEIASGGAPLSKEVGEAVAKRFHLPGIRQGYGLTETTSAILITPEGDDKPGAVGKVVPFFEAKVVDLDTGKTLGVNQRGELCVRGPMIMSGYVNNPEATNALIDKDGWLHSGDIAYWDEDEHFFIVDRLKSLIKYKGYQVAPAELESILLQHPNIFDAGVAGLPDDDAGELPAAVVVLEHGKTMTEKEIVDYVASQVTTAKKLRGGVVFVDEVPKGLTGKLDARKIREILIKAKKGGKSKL
How it was run: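 Counter-screen for direct inhibition of the luciferase enzyme by approved-drug library compounds, run at 10 nM enzyme in 50 mM Tris acetate (final). Luminescence was read within 5 min of enzyme-buffer addition and normalized to PTC124 versus DMSO (0%).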

[6] = S16 Schwann cell viability assay (CellTiter-Glo assay) (AID 624031); note: nearly all actives have a fitted effect of over 70% in size; note: potency is the fitted concentration of half-maximal effect
How it was run: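 Parental S16 cells, 24 h compound, 37 °C. ATP-luminescence viability; DMSO = 0% activity, empty wells as reference; curves classified by fit quality and efficacy.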

[7] = biological target: Retinoic acid receptor RXR-alpha (Homo sapiens) (UniProt P19793); test: qHTS assay for small molecule agonists of retinoid X receptor alpha signaling (AID 588544; calls by dose curve)
[8] = S16 Schwann cell PMP22 intronic element firefly luciferase assay (AID 624032); note: nearly all actives have a fitted effect of over 30% in size; note: potency is the fitted concentration of half-maximal effect
How it was run: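 Rat S16 Schwann cells stably carrying a PMP22 intronic element-driven Fluc reporter were seeded overnight, then exposed to compounds for 24 h at 37 °C. Luminescence was normalized to PTC124 (positive control) and DMSO (0% activity).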

[9] = qHTS for Inhibitors of the vitamin D receptor (VDR): Hit Validation using a Texas Red Assay (AID 602201); details: VDR coregulator binding, Texas Red fluorescence polarization; agonist-bound VDR ligand-binding domain; note: potency is the fitted concentration of half-maximal effect
How it was run: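 Fluorescence polarization (Ex 595/Em 615 nm) of Texas Red (7 nM) with 1.5 uM VDR-LBD and LG19078 (final concentrations). Compounds were incubated for 2 hours at room temperature.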

O=C1CN(/N=C/c2ccc([N+](=O)[O-])o2)C(=O)N1
outcome [1]: inactive
max response [2]: 9.13%
max response [3]: 25.9% (inactive)
Potency [4]: inactive
Potency [5]: inactive
Potency [6]: inactive

CC1(C)S[C@@H]2[C@H](NC(=O)[C@H](N)c3ccccc3)C(=O)N2[C@H]1C(=O)O
outcome [7]: inactive
max response [2]: -6.23%
max response [3]: -0.87% (inactive)

O=C1NC(O)=NC1(c1ccccc1)c1ccccc1
Potency [4]: inactive

CN=c1nc(-c2ccccc2)n(-c2ccccc2)s1
Potency [4]: 11.2 µM (active)

O=C(O)Cc1ccc(-c2ccccc2)cc1
Potency [4]: inactive
Potency [5]: inactive
Potency [6]: inactive
Potency [8]: inactive

CCCCCCOc1ccccc1C(N)=O
Potency [4]: inactive
Potency [5]: inactive
Potency [6]: inactive
Potency [8]: inactive

CCCCC1C(=O)N(c2ccccc2)N(c2ccc(O)cc2)C1=O (centres undefined)
Potency [4]: inactive
Potency [9]: 15.8 µM (active)

Cc1ccc(O)c(-n2nc3ccccc3n2)c1
Potency [4]: inactive
Potency [5]: 2.87 µM (active)
Potency [6]: inactive
Potency [8]: inactive

CN[C@H](CC(C)C)C(=O)N[C@H]1C(=O)N[C@@H](CC(N)=O)C(=O)N[C@H]2C(=O)N[C@H]3C(=O)N[C@H](C(=O)N[C@H](C(=O)O)c4cc(O)cc(O)c4-c4cc3ccc4O)[C@H](O)c3ccc(c(Cl)c3)Oc3cc2cc(c3O[C@@H]2O[C@H](CO)[C@@H](O)[C@H](O)[C@H]2O[C@H]2C[C@](C)(N)[C@H](O)[C@H](C)O2)Oc2ccc(cc2Cl)[C@H]1O
Potency [4]: inactive

Clc1ccccc1-c1nc(-c2ccncc2)no1
Potency [4]: inactive
Potency [5]: 3.61 µM (active)
Potency [6]: inactive
Potency [8]: inactive

COc1ccccc1N1CCN(CCCCNS(=O)(=O)c2cccc3c(N(C)C)cccc23)CC1
Potency [4]: 1.41 µM (active)

CCOC(=O)c1ccccc1O
Potency [4]: inactive
Potency [5]: inactive
Potency [6]: inactive
Potency [8]: inactive

C[S+](CC[C@H](N)C(=O)O)C[C@H]1O[C@@H](n2cnc3c(N)ncnc32)[C@H](O)[C@@H]1O (some centres undefined)
Potency [4]: inactive
Potency [5]: inactive
Potency [6]: inactive

COc1cc(/C=C/C(=O)N2CCN(CC(=O)N3CCCC3)CC2)cc(OC)c1OC
Potency [4]: inactive
Potency [5]: inactive
Potency [6]: inactive
Potency [8]: inactive

C=C(Nc1ccc(OCC)cc1)Nc1ccc(OCC)cc1
Potency [4]: 14.1 µM (active)
Potency [5]: inactive
Potency [6]: inactive
Potency [8]: inactive

CN1[C@@H](CC(=O)c2ccccc2)CCC[C@H]1C[C@H](O)c1ccccc1
Potency [4]: 1.41 µM (active)
Potency [5]: inactive
Potency [6]: inactive
Potency [8]: inactive

O=C(O)COc1ccc(C(=O)c2cccs2)c(Cl)c1Cl
Potency [4]: inactive
Potency [5]: inactive
Potency [6]: inactive
Potency [8]: inactive

COc1cc2c3cc1Oc1cc(ccc1O)C[C@@H]1c4c(cc(OC)c(O)c4Oc4ccc(cc4)C[C@@H]3N(C)CC2)CC[N+]1(C)C
Potency [4]: inactive
Potency [5]: inactive
Potency [6]: inactive
Potency [8]: inactive

CN1CC(=O)N/C1=N/C(=O)Nc1cccc(Cl)c1
Potency [4]: inactive
Potency [5]: inactive

O=C(O)c1cc([N+](=O)[O-])ccc1NCCCc1ccccc1
Potency [4]: inactive

COc1ccccc1CNCCCCCCNCCCCCCCCNCCCCCCNCc1ccccc1OC
Potency [4]: inactive

CN(C)CCn1nnnc1SCC1=C(C(=O)O)N2C(=O)[C@@H](NC(=O)Cc3csc(N)n3)[C@H]2SC1
Potency [4]: inactive

CC(=O)SCC[N+](C)(C)C
Potency [4]: inactive

CC1(C)CCC=[N+]1[O-]
Potency [4]: inactive

C=CC(N)CCC(=O)O (centres undefined)
Potency [4]: inactive
Potency [5]: inactive
Potency [6]: inactive
Potency [8]: inactive

CCCCCC[C@@H](O)C/C=C\CCCCCCCC(=O)O
Potency [4]: inactive
Potency [5]: inactive
Potency [6]: inactive
Potency [8]: inactive

N.N.O=C(O)C1(C(=O)O)CCC1.[Pt]
Potency [4]: inactive
Potency [5]: inactive

Cc1ccccc1CNc1ncnc2c1ncn2C1OC(CO)C(O)C1O (centres undefined)
Potency [4]: inactive
Potency [5]: inactive
Potency [6]: inactive
Potency [8]: inactive

C[N+](C)(CCCCCC[N+](C)(C)CCCN1C(=O)c2cccc3cccc(c23)C1=O)CCCN1C(=O)c2cccc3cccc(c23)C1=O
Potency [4]: inactive

N#C/C(=C\c1ccc(O)c(O)c1)C(=O)NCc1ccccc1
Potency [4]: 12.6 µM (active)

O=C1CC[C@@H](C(=O)N2CSC[C@H]2C(=O)O)N1 ([pGlu]-[Thz]-OH)
Potency [4]: inactive
Potency [5]: inactive
Potency [6]: inactive
Potency [8]: inactive

Cc1cc(O)c2ccccc2c1O
Potency [4]: inactive
Potency [5]: inactive
Potency [6]: 12.8 µM (active)
Potency [8]: 25.6 µM (active)

CC1(C)S[C@@H]2[C@H](NC(=O)[C@H](NC(=O)N3CCN(S(C)(=O)=O)C3=O)c3ccccc3)C(=O)N2[C@H]1C(=O)O
Potency [4]: inactive
Potency [5]: inactive
Potency [6]: inactive
Potency [8]: inactive

Oc1c(Br)cc(Br)c2cccnc12
Potency [4]: inactive
Potency [5]: inactive
Potency [6]: inactive
Potency [8]: inactive

[O-][n+]1ccccc1SSc1cccc[n+]1[O-]
Potency [4]: inactive
Potency [5]: 2.56 µM (active)
Potency [6]: 12.8 µM (active)
Potency [8]: 0.361 µM (active)

C=CCN1C(=O)C(CC(C)C)NC1=S (centres undefined)
Potency [4]: inactive
Potency [5]: inactive
Potency [6]: inactive
Potency [8]: inactive

N=c1ccn2c(n1)O[C@H]1[C@H](O)[C@@H](CO)O[C@H]12
Potency [4]: inactive
Potency [5]: inactive
Potency [6]: inactive
Potency [8]: 14.4 µM (active)
